# From PubChem BioAssay (EPA / NIEHS)
# Records with an inconclusive call do not appear. Active and inactive are the calls of the source. Rule for the calls: active = hit-call score of the fitted dose curve at least 0.9, where 1 is the maximum; inconclusive = response in the unintended direction; inactive = score below 0.9.
# Tests used:
# [1] = TOX21_p53_BLA_p2_viability: Viability Assessment in the Tox21 HCT-116 p53 Agonism Beta-lactamase Assay, Phase 2 (AID 2283591);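 note: compound exposure lasted 16 h at 37 °C; actives lower the ATP signal meaning cytotoxicity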
# Summary of the method: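 HCT-116 p53-bla cells (4000/well) rested 5 h at 37C, then received compounds in DMSO (217-fold dilution) for 16 h at 37C, 5% CO2. After the CCF4 read, CellTiter-Glo was added; ATP luminescence was read after 30 min at room temperature.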
# [2] = biological target: Cellular tumor antigen p53 (Homo sapiens) (UniProt P04637); assay: TOX21_p53_BLA_p2_ratio: Tox21 HCT-116 p53 Agonism Beta-lactamase Assay, Ratio, Phase 2 (AID 2283592)
# Sequence of Cellular tumor antigen p53 (Homo sapiens) (P04637 whole entry, looked up): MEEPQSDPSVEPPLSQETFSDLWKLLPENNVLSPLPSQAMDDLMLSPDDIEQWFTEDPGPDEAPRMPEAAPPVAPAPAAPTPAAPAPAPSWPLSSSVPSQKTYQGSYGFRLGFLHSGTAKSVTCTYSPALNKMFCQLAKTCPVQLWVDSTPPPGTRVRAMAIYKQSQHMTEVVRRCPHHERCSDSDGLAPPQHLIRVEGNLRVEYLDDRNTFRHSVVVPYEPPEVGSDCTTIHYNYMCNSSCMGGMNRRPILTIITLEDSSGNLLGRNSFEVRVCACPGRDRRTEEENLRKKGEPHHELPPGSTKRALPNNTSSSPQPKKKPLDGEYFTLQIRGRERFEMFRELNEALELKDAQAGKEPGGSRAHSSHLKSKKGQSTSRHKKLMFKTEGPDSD
# Summary of the method: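 HCT-116 cells with p53-responsive beta-lactamase reporter, 4000 cells/well, preincubated 5 h, then compound in DMSO (217-fold dilution) for 16 h at 37C. CCF4-AM substrate 2 h at room temperature; 460/530 nm emission ratio fitted upward versus DMSO.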
# [3] = TOX21_p53_BLA_p3_viability: Viability Assessment in the Tox21 HCT-116 p53 Agonism Beta-lactamase Assay, Phase 3 (AID 2283593);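 note: cells exposed to compound for 16 h before reading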
# Summary of the method: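 HCT-116 cells (4000/well) rested 5 h at 37C, then got DMSO compounds by pin tool (217-fold dilution) for 16 h at 37C, 5% CO2. After the bla read, CellTiter-Glo was added and luminescence read at 30 min, room temperature.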
# [4] = biological target: Cellular tumor antigen p53 (Homo sapiens) (UniProt P04637); assay: TOX21_p53_BLA_p3_ratio: Tox21 HCT-116 p53 Agonism Beta-lactamase Assay, Ratio, Phase 3 (AID 2283596)
# Summary of the method: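 HCT116 p53-bla cells (4000/well) given compound in DMSO (217-fold dilution) after 5 h, incubated 16 h at 37C. CCF4-AM substrate 2 h at room temperature; 460/530 nm emission ratio, gain fitted against DMSO.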
# [5] = TOX21_p53_BLA_p4_viability: Viability Assessment in the Tox21 HCT-116 p53 Agonism Beta-lactamase Assay, Phase 4 (AID 2283597);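 note: hits lower the luminescence signal meaning cytotoxicity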
# Summary of the method: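 HCT-116 p53-bla cells, 4000/well, dosed after 5 h attachment and incubated 16 h at 37 °C, 5% CO2. Viability from CellTiter-Glo ATP luminescence after 30 min at room temperature, taken after the beta-lactamase read; loss of signal indicates cytotoxicity.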
# [6] = biological target: Cellular tumor antigen p53 (Homo sapiens) (UniProt P04637); assay: TOX21_p53_BLA_p5_ratio: Tox21 HCT-116 p53 Agonism Beta-lactamase Assay, Ratio, Phase 5 (AID 2283599)
# Summary of the method: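 HCT-116 cells carrying a p53-inducible beta-lactamase reporter were seeded at 4000 cells/well and dosed after 5 h with compound in DMSO (217-fold dilution). After 16 h at 37C, CCF4-AM substrate was added for 2 h, and the 460/530 nm emission ratio was scored as gain-of-signal versus DMSO.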
# [7] = TOX21_p53_BLA_p5_viability: Viability Assessment in the Tox21 HCT-116 p53 Agonism Beta-lactamase Assay, Phase 5 (AID 2283600)
# Summary of the method: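 HCT-116 p53 beta-lactamase reporter cells, 4000/well, were exposed to compound (pin transfer, 217-fold dilution) for 16 hours at 37C. Cellular ATP was read by CellTiter-Glo luminescence after 30 min at room temperature.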
# [8] = biological target: Cellular tumor antigen p53 (Homo sapiens) (UniProt P04637); assay: TOX21_p53_BLA_p4_ratio: Tox21 HCT-116 p53 Agonism Beta-lactamase Assay, Ratio, Phase 4 (AID 2283601)
# Summary of the method: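 HCT116 cells carrying an inducible beta-lactamase reporter were plated at 4000 cells/well, rested 5 h, then exposed to compounds in DMSO (217-fold dilution) for 16 h at 37C. CCF4-AM substrate was loaded 2 h at room temperature; 460/530 nm emission ratio scored gain-of-signal versus DMSO.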
SMILES,AC50 [1],AC50 [2],AC50 [3],AC50 [4],AC50 [5],AC50 [6],AC50 [7],outcome [8],AC50 [8],outcome [1],outcome [2],outcome [3],outcome [4],outcome [5],outcome [6],outcome [7]
CC(C)=CCC1C(=O)N(c2ccccc2)N(c2ccccc2)C1=O,32.6 µM (active),7.19 µM (active),34.3 µM (active),10.2 µM (active),33.5 µM (active),7.67 µM (active),42.1 µM (active),inactive,,,,,,,,
COCC(=O)O[C@]1(CCN(C)CCCc2nc3ccccc3[nH]2)CCc2cc(F)ccc2[C@@H]1C(C)C,13.1 µM (active),22.4 µM (active),10.9 µM (active),19.6 µM (active),9.78 µM (active),25.4 µM (active),15.8 µM (active),,21.6 µM (active),,,,,,,
CCOc1ccccc1O[C@H](c1ccccc1)[C@H]1CNCCO1,,,,,,,,inactive,,inactive,inactive,inactive,inactive,inactive,inactive,inactive
Cc1cccc(N(C)C(=S)Oc2ccc3c(c2)CCC3)c1,,,,,,,,inactive,,inactive,inactive,inactive,inactive,inactive,inactive,inactive
N[C@H](C(=O)O)[C@@H]1CC(Cl)=NO1,15.8 µM (active),5.51 µM (active),9.5 µM (active),5.91 µM (active),13.7 µM (active),5.35 µM (active),11.4 µM (active),,5.46 µM (active),,,,,,,
C=C1/C(=C\C=C2/CCC[C@]3(C)[C@@H]([C@H](C)CCCC(C)C)CC[C@@H]23)C[C@@H](O)C[C@@H]1O,,20.7 µM (active),37.1 µM (active),40 µM (active),,,,inactive,,inactive,,,,inactive,inactive,inactive
CN[C@H]1CC[C@@H](c2ccc(Cl)c(Cl)c2)c2ccccc21,33.6 µM (active),,42 µM (active),,34.6 µM (active),,,,36.8 µM (active),,inactive,,inactive,,inactive,inactive
Oc1ccc(Cl)c2cccnc12,,,,,,,,inactive,,inactive,inactive,inactive,inactive,inactive,inactive,inactive
CN(C/C=C/c1ccccc1)Cc1cccc2ccccc12,,,,,,,,inactive,,inactive,inactive,inactive,inactive,inactive,inactive,inactive
COCC1=C(C(=O)OC(C)OC(=O)OC(C)C)N2C(=O)[C@@H](NC(=O)/C(=N\OC)c3csc(N)n3)[C@H]2SC1 (stereo partly specified),,,,,,,,inactive,,inactive,inactive,inactive,inactive,inactive,inactive,inactive
C[C@@H](NCCCc1cccc(C(F)(F)F)c1)c1cccc2ccccc12,21.4 µM (active),39 µM (active),30 µM (active),40.2 µM (active),15.2 µM (active),,,,25.1 µM (active),,,,,,inactive,inactive
COc1cc(C(=O)OCCCN2CCCN(CCCOC(=O)c3cc(OC)c(OC)c(OC)c3)CC2)cc(OC)c1OC,,,,,,,,inactive,,inactive,inactive,inactive,inactive,inactive,inactive,inactive
COc1ccccc1N1CCN(CC(O)COc2cccc3ccccc23)CC1 (stereo unspecified),,,,,23 µM (active),,,inactive,,inactive,inactive,inactive,inactive,,inactive,inactive
Nc1ccc(N)c2ccccc12,46 µM (active),16.5 µM (active),3.49 µM (active),,46 µM (active),86 µM (active),46 µM (active),,13.5 µM (active),,,,inactive,,,
CN(Cc1cc(Br)cc(Br)c1N)C1CCCCC1,,,39.5 µM (active),,,,,inactive,,inactive,inactive,,inactive,inactive,inactive,inactive
C=CC(OCC)OCC,,,,,,,,inactive,,inactive,inactive,inactive,inactive,inactive,inactive,inactive
Cc1cccc(C)c1OCC(=O)N[C@@H](Cc1ccccc1)[C@@H](O)C[C@H](Cc1ccccc1)NC(=O)[C@H](C(C)C)N1CCCNC1=O,,,,,37.5 µM (active),,,inactive,,inactive,inactive,inactive,inactive,,inactive,inactive
CC(C)COCC(CN(Cc1ccccc1)c1ccccc1)N1CCCC1 (stereo unspecified),,,,,,,,inactive,,inactive,inactive,inactive,inactive,inactive,inactive,inactive
O=C(O)c1cc(-c2ccccc2)nc2ccccc12,,,,,,,,inactive,,inactive,inactive,inactive,inactive,inactive,inactive,inactive
CCCCCCCCS(=O)C(C)Cc1ccc2c(c1)OCO2 (stereo unspecified),78.9 µM (active),39.3 µM (active),,90.9 µM (active),74.7 µM (active),86.8 µM (active),58.2 µM (active),,88.7 µM (active),,,inactive,,,,
O=C(Nc1ccc(Br)cc1)c1cc(Br)c(Br)s1,23 µM (active),,32.2 µM (active),18.8 µM (active),19.5 µM (active),19.9 µM (active),,inactive,,,inactive,,,,,inactive

SMILES,AC50 [1],AC50 [2],AC50 [3],AC50 [4],AC50 [5],AC50 [6],AC50 [7],outcome [8],AC50 [8],outcome [1],outcome [2],outcome [3],outcome [4],outcome [5],outcome [6],outcome [7]
CO[C@@]12[C@H](COC(N)=O)C3=C(C(=O)C(C)=C(N)C3=O)N1C[C@@H]1N[C@@H]12,33.2 µM (active),7.59 µM (active),29.5 µM (active),3.24 µM (active),,6.3 µM (active),34.4 µM (active),,20.8 µM (active),,,,,inactive,,
CCN(CC)CCCC(C)Nc1c2ccc(Cl)cc2nc2ccc(OC)cc12 (stereo unspecified),,25.8 µM (active),,23.7 µM (active),,38.7 µM (active),,,35.1 µM (active),inactive,,inactive,,inactive,,inactive
CC(=O)[C@@]1(O)CC[C@H]2[C@@H]3C=C(Cl)C4=CC(=O)CC[C@]4(C)[C@H]3CC[C@@]21C,,37 µM (active),,,23 µM (active),37.9 µM (active),,,37.8 µM (active),inactive,,inactive,inactive,,,inactive
CN(C)CCCN1c2ccccc2Sc2ccc(C(F)(F)F)cc21,,,,11.1 µM (active),36.2 µM (active),,,,10.1 µM (active),inactive,inactive,inactive,,,inactive,inactive
COc1cc(-c2ccc(-[n+]3nc(-c4ccccc4)nn3-c3ccc([N+](=O)[O-])cc3)c(OC)c2)ccc1-[n+]1nc(-c2ccccc2)nn1-c1ccc([N+](=O)[O-])cc1,13 µM (active),19.1 µM (active),21.3 µM (active),36.5 µM (active),11.4 µM (active),21.7 µM (active),17.6 µM (active),,18 µM (active),,,,,,,
Nc1ccc(C(=O)Nc2ccccc2N)cc1,,12.6 µM (active),,21.1 µM (active),20.9 µM (active),,,inactive,,inactive,,inactive,,,inactive,inactive
CCC(=O)O[C@]1(C(=O)SCF)[C@H](C)C[C@H]2[C@@H]3C[C@H](F)C4=CC(=O)C=C[C@]4(C)[C@@]3(F)[C@@H](O)C[C@@]21C,,,,,,,,inactive,,inactive,inactive,inactive,inactive,inactive,inactive,inactive
CCCC1([C@H](O)C/C=C/[C@H]2[C@H](O)CC(=O)[C@@H]2CCCCCCC(=O)OC)CCC1,,,,,36.3 µM (active),,,inactive,,inactive,inactive,inactive,inactive,,inactive,inactive
CC[C@H](C)COC(=O)/C=C/c1ccc(N=Cc2ccc(OC)cc2)cc1,43.5 µM (active),87.2 µM (active),,,46 µM (active),,,,84.4 µM (active),,,inactive,inactive,,inactive,inactive
CSc1ccc(/C=C2/C(C)=C(CC(=O)O)c3cc(F)ccc32)cc1,22.4 µM (active),,41.1 µM (active),,23.1 µM (active),19.7 µM (active),36.4 µM (active),inactive,,,inactive,,inactive,,,
OC[C@@H](O)[C@@H](O[C@@H]1O[C@H](CO)[C@H](O)[C@H](O)[C@H]1O)[C@H](O)[C@@H](O)CO,,,,,,,,inactive,,inactive,inactive,inactive,inactive,inactive,inactive,inactive
O=C(CCS)OCC(COC(=O)CCS)(COC(=O)CCS)COC(=O)CCS,,,,15.7 µM (active),,,,inactive,,inactive,inactive,inactive,,inactive,inactive,inactive
CN1[C@@H]2CC[C@H]1CC(OC(=O)C(O)c1ccccc1)C2 (stereo partly specified),,,,,,,,inactive,,inactive,inactive,inactive,inactive,inactive,inactive,inactive
CC[C@H]1OC(=O)[C@H](C)C(=O)[C@H](C)[C@@H](O[C@@H]2O[C@H](C)C[C@H](N(C)C)[C@H]2O)[C@](C)(OC)C[C@@H](C)C(=O)[C@H](C)[C@H]2N(CCCCn3cnc(-c4cccnc4)c3)C(=O)O[C@]12C,,,,,,,,inactive,,inactive,inactive,inactive,inactive,inactive,inactive,inactive
CCCCCCCC/C=C\CCCCCCCCOCCO,72.5 µM (active),96.6 µM (active),29.2 µM (active),80.3 µM (active),72.6 µM (active),56.2 µM (active),21.1 µM (active),,105 µM (active),,,,,,,
COc1cc(N)c(Cl)cc1C(=O)NC1CCN(CCCOc2ccc(F)cc2)CC1OC (stereo unspecified),,,,,,,,inactive,,inactive,inactive,inactive,inactive,inactive,inactive,inactive
Cc1cc(O)c2c(c1)O[C@@]1(C)CC[C@H]3C(C)(C)CCCC34CO[C@@H]2[C@H]41 (stereo partly specified),31 µM (active),44.2 µM (active),34.3 µM (active),43.7 µM (active),29.6 µM (active),30.6 µM (active),20.8 µM (active),,43.4 µM (active),,,,,,,
O=C(O)c1ccc(Cl)c(Cl)c1,,,,,,,,inactive,,inactive,inactive,inactive,inactive,inactive,inactive,inactive
O=C(O)c1c(Cl)c(Cl)c(Cl)c(Cl)c1-c1c2cc(I)c(=O)c(I)c-2oc2c(I)c(O)c(I)cc12,37.2 µM (active),,13.6 µM (active),,44.1 µM (active),,,,43.1 µM (active),,inactive,,inactive,,inactive,inactive
CCCCCCCCCCOCC(O)CN (stereo unspecified),36.8 µM (active),,,,36.8 µM (active),,,,42.9 µM (active),,inactive,inactive,inactive,,inactive,inactive
O=C1C=CC(=O)N1,,73.5 µM (active),69.8 µM (active),70.8 µM (active),79.4 µM (active),82.4 µM (active),,,70.3 µM (active),inactive,,,,,,inactive
